The nature of assay [1]: compounds binding Alexa647 anti-His antibody – biochemical, small-molecule microarray, 635 nm fluorescence, artefact control for SMM control protein annotation, primary screen (AID 1128).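 Also: score merges feature fluorescence with signal-to-noise for each printed compound spot.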 As to conditions: higher = more signal.
The subject of assay [2] is Human papillomavirus type 1a E7 protein (residues 1-88). Briefly: HPV1a E7 small-molecule binders, primary screen, biochemical, small-molecule microarray, residues 1-88, 635 nm (AID 1129). Conditions: small-molecule microarray binding, fluorescence 635 nm; higher = more signal.
The target in assay [3] is Focal adhesion kinase 1 (Homo sapiens) (UniProt Q05397). Briefly: PTK2 protein binding on printed compound slides – biochemical, small-molecule microarray, 635/667 nm fluorescence, BSA, DTT, primary screen (AID 1130).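 Also: composite of spot emission at 667 nm and signal to noise over triplicate slides.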 As to conditions: 635 nm fluorescence, higher = more signal.
Assay [4] has as its system Fibrinogen (Alexa647-labelled). In words: Alexa647-fibrinogen binding to printed small molecules – biochemical, small-molecule microarray, 635/667 nm fluorescence, artefact control for SMM control-protein annotation, profiling panel (AID 1131).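 Also: z-score merges 667 nm fluorescence with per-spot signal-to-noise over triplicate slides.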 Conditions: fibrinogen-A647 binding fluorescence, higher = more signal.
The target of assay [5] is Follistatin (Homo sapiens) (UniProt P19883). Briefly: FST protein binding to printed compounds – biochemical, small-molecule microarray, 635/667 nm fluorescence, primary screen (AID 1132). Conditions: 635 nm fluorescence, higher = more signal.
Assay [6] concerns the target Fibroblast growth factor 2 (Homo sapiens) (UniProt P09038). Briefly: basic fibroblast growth factor binding to printed compounds – biochemical, small-molecule microarray, 635/667 nm fluorescence, primary screen (AID 1133). As to conditions: FGF2, fluorescence 635/667, higher = more signal.
Assay [7] can be described thus: JC-1 mitochondrial potential readout, lung cancer cells – cell-based, A549, JC-1 fluorescence, basal, 24 h, 100 nL, profiling panel (AID 1138).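 Also: A549 lung adenocarcinoma cells under basal conditions with no added stimulus; test concentration not given here.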 As to conditions: higher = more signal.
Another assay relates to Lefty1. Briefly: Lefty1 protein binding to printed compounds – biochemical, small-molecule microarray, 635/667 nm fluorescence, primary screen (AID 1139). Conditions: fluorescence 635/667, higher = more signal.
Assay [8] relates to wheat germ agglutinin (Triticum aestivum), Alexa647-labelled. In words: Alexa647-WGA lectin binding to printed small molecules – biochemical, small-molecule microarray, 635/667 nm fluorescence, artefact control for SMM control-protein annotation, profiling panel (AID 1140).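 Also: score merges 667 nm feature emission with signal to noise over triplicate slides.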 As to conditions: WGA-A647 binding, 635 nm fluorescence, higher = more signal.
For assay [9], the target named is Luciferin 4-monooxygenase (Photinus pyralis) (UniProt P08659). In words: inhibition of purified Photinus pyralis luciferase – biochemical, luminescence, purified enzyme, 2006 set, primary screen (AID 1141).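 Also: cell-free assay with purified firefly luciferase at 100 ng per well in PBS; test concentration not given here.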 Conditions: purified firefly luciferase, SteadyGlo luminescence, 30 min; higher = more signal, called active from +8 up or from −8 down.
Assay [10] deals with Wnt5a (protein binding on small-molecule microarray). Briefly: small molecules binding Wnt5a protein – biophysical, small-molecule microarray, 635/667 nm fluorescence, primary screen (AID 1142).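 Also: fluorescence read at 667 nm with signal to noise per printed feature.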 As to conditions: 635 nm fluorescence, higher = more signal.
Assay [11] can be described thus: ATP-based viability of Huh7 replicon cells – cell-based, CellTiter-Glo luminescence, basal, 48 h, cytotoxicity control for HCV replication inhibitor project, primary screen (AID 1143).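 Also: Huh7 hepatoma cells carrying a hepatitis C replication reporter with no stimulus; test concentration not given here.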 As to conditions: higher = more signal, called active from +8 up or from −8 down. For orientation: Replicon systems follow genome replication, usually without infectious particles.
Assay [12] can be described thus: Pseudomonas biofilm growth suppression – PAO1 strain, BacTiter-Glo luminescence, LB-PBS, primary screen (AID 1144). Conditions: P. aeruginosa PAO1 biofilm, 12 h, higher = more signal.
Assay [13] in a line: basal CRE-LacZ reporter activity in PC12 – cell-based, unstimulated, primary screen (AID 1145). As to conditions: no forskolin, luminescence, 4.5 h, higher = more signal, called active from +8 up or from −8 down.
The nature of assay [14]: forskolin-driven CRE-LacZ activity in PC12 – cell-based, CRE-LacZ reporter, forskolin-stimulated, primary screen (AID 1146).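 Also: PC12 cells with 6xCRE LacZ reporter stimulated by forskolin 10 µM; beta-galactosidase reporter signal reflecting CREB driven transcription.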 Conditions: luminescence, 4.5 h, higher = more signal, called active from +8 up or from −8 down.
The target in assay [15] is Streptavidin (Streptomyces avidinii) (UniProt P22629). Briefly: compounds binding control protein streptavidin – biophysical, small-molecule microarray, 635/667 nm fluorescence, artefact control for SMM compound annotation, primary screen (AID 1147).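 Also: signal reflects streptavidin binding to arrayed compounds as a control protein.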 Conditions: higher = more signal.
A short description of assay [16]: probe aInhba binding on compound microarray – biochemical, small-molecule microarray, 635/667 nm fluorescence, primary screen (AID 1148).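 Also: score merges 667nm spot fluorescence with signal-to-noise for antibody binding to printed compounds.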 As to conditions: higher = more signal.
Assay [17] deals with Torsin-1A (Homo sapiens) (UniProt O14656). In words: TOR1A wild-type binding on microarray – cell lysate, small-molecule microarray, lysate, 635/667 nm, primary screen (AID 1149). As to conditions: COS7 hTOR1A-WT lysate, 635 nm fluorescence, higher = more signal.
The target is the same in assay [18]. Briefly: torsin A mutant lysate binding on microarrays – cell lysate, small-molecule microarray, COS7 lysate, 635/667 nm fluorescence, primary screen (AID 1150).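 Also: score pools 667 nm emission and signal to noise measuring lysate protein binding.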 As to conditions: COS7 hTOR1A mutant lysate, 635 nm fluorescence, higher = more signal.
The test system of assay [19] is Sonic hedgehog protein (Shh). In words: Sonic hedgehog microarray binding compounds – biochemical, small-molecule microarray, 635/667 nm fluorescence, primary screen (AID 1151).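 Also: Shh protein binding to compounds spotted on small-molecule microarray slides; score combines spot fluorescence intensity with signal-to-noise across triplicate slides.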 Conditions: 635 nm fluorescence, higher = more signal.

The source made the active and inactive calls. Unless noted, no rule for the calls is given here.

Sequence of Torsin-1A (Homo sapiens) (O14656 whole entry, looked up): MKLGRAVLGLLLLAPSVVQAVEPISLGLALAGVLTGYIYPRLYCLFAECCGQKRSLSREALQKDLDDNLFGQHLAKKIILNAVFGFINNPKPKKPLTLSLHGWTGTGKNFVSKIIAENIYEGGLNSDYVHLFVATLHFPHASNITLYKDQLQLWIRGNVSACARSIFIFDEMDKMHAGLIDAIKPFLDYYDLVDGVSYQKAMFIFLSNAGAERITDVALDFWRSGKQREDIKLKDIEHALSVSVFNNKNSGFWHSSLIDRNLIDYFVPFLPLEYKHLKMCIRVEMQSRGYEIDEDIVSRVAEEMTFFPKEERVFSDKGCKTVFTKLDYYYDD
Sequence of Luciferin 4-monooxygenase (Photinus pyralis) (P08659 whole entry, looked up): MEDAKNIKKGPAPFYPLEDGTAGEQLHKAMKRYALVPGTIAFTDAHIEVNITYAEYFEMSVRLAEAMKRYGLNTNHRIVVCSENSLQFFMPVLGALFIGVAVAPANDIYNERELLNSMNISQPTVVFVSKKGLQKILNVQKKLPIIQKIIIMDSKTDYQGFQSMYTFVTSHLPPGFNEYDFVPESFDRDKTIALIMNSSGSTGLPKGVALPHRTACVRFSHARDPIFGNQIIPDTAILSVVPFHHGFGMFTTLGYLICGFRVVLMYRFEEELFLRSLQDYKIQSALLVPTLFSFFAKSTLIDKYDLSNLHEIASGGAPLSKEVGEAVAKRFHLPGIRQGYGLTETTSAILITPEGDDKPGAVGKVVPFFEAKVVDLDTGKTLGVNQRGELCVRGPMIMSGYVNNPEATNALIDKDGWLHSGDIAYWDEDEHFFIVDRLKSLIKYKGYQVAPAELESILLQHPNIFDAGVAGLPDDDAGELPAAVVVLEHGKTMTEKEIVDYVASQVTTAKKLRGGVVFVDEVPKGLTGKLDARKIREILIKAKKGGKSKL
Sequence of Streptavidin (Streptomyces avidinii) (P22629 whole entry, looked up): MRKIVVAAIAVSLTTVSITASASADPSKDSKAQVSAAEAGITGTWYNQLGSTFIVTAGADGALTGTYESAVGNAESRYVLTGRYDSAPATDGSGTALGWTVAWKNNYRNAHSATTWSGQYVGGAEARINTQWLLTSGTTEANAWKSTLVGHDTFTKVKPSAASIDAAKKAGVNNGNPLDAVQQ
Sequence of Fibroblast growth factor 2 (Homo sapiens) (P09038 whole entry, looked up): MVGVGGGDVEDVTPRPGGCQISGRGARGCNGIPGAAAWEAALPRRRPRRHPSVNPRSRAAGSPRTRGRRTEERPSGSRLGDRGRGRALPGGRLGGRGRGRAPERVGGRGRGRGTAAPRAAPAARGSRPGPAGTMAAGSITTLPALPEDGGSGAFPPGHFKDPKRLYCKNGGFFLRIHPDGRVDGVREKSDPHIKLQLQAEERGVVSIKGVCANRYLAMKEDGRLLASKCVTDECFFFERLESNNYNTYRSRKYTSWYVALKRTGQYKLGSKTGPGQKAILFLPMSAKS
Sequence of Follistatin (Homo sapiens) (P19883 whole entry, looked up): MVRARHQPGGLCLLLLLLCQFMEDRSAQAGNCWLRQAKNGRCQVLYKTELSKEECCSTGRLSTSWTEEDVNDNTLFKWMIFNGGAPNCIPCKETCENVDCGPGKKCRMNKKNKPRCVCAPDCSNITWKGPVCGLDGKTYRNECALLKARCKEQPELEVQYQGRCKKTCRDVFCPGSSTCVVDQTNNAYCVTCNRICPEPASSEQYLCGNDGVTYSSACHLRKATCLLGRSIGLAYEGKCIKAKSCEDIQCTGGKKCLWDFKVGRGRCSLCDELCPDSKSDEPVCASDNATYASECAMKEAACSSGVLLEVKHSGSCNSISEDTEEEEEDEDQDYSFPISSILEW
Sequence of Focal adhesion kinase 1 (Homo sapiens) (Q05397 whole entry, looked up): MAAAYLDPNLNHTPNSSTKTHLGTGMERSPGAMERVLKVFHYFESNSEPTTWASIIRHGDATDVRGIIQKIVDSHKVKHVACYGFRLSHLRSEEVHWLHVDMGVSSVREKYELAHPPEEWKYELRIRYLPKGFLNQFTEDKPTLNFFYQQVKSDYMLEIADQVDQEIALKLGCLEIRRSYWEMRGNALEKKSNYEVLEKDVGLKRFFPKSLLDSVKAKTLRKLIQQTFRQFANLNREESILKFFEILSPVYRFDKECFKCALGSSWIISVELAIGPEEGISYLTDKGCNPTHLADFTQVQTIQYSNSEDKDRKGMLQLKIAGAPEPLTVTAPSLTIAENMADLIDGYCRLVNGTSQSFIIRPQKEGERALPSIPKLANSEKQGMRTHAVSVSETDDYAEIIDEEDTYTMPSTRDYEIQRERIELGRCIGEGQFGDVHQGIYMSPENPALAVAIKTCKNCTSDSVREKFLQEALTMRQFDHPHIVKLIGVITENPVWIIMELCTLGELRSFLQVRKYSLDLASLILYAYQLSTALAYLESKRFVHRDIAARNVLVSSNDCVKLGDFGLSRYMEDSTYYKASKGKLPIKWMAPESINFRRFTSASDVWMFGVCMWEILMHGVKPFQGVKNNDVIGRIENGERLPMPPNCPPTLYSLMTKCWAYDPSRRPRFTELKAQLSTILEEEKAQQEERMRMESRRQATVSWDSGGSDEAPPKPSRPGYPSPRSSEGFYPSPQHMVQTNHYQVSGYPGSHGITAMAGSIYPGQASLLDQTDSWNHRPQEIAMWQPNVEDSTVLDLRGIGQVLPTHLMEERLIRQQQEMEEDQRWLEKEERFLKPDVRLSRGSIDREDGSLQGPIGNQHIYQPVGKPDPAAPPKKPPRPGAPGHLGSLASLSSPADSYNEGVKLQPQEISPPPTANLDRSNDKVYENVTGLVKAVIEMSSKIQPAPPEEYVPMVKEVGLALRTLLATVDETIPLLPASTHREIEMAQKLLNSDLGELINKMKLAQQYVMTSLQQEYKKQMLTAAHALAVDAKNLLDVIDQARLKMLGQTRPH

As for `[N-]=[N+]=Nc1ccccc1C[C@@]1(C(=O)O)N=C(c2ccc(OCCCO)cc2)O[C@@H]1c1ccccc1`, the composite z-score in assay [1] is 1.22; in [2], 0.749; in assay [3] it was 0.769; in [4] it was 0.997; in [5] it was 0.247; in assay [6] it was -0.0664. The composite z-score with Lefty1 is -0.634; in assay [8], 1.09; in assay [10], 0.104; in assay [15] it was 1.48; in [16], 0.0633; in the assay with Torsin-1A (Homo sapiens) [17], 0.0324. The composite z-score with Torsin-1A (Homo sapiens) [18] was 0.779; in [19], -0.0424. Moreover, the z-score is 0.528 in assay [7]; -0.972 (inactive) in assay [9]; -0.275 (inactive) in assay [11]; -0.078 (inactive) in [12]; -0.585 (inactive) in [13]; -0.218 (inactive) in [14].
For the compound `C=CCN1C(=O)[C@@]2(O[C@@H](CCn3cc([C@H](O)c4ccccc4)nn3)[C@H]([Si](C)(C)c3ccc(OC)cc3)[C@H]2C)c2ccccc21`, the composite z-score came to 0.351 in [1]; 1.14 in assay [2]; 0.287 in assay [3]; 0.371 in assay [4]; 1.18 in assay [5]; 0.761 in assay [6]. The composite z-score with Lefty1 was 1.2; in [8], 0.875; in assay [10] it was 0.351; in assay [15], -0.0664; in assay [16], 0.134; in the assay with Torsin-1A (Homo sapiens) [17] it was -0.0628. The values for the composite z-score (in the assay with Torsin-1A (Homo sapiens) [18]; in [19]) were -0.168 and 1.7, respectively. The z-score in assay [7] is 0.493; in assay [9] it was 0.586 (inactive); in assay [11] it was -3.85 (inactive); in assay [12], 0.0526 (inactive); in assay [13] it was 3.9 (inactive); in assay [14], -0.448 (inactive).
`Cc1c(NC(=O)/C(C#N)=C/C=C/c2ccc(N(C)C)cc2)c(=O)n(-c2ccccc2)n1C`: the composite z-score in [1] was 1.61; in assay [2], 1.18; in [3], 0.0505; in assay [4], 0.449; in [5], 0.763; in assay [6], 0.492. Moreover, the composite z-score in the assay on Lefty1 was determined as 0.517; in [8] it was 1.04; in [10], 0.48; in assay [15], 0.96; in assay [16], 0.264; with Torsin-1A (Homo sapiens) [17], 0.314. Further, the composite z-score is 0.288 with Torsin-1A (Homo sapiens) [18] and 0.259 in assay [19]. The z-score was 1.43 in [7]; -3.99 (inactive) in [9]; -0.853 (inactive) in [11]; 2.09 (inactive) in assay [12]; 0.595 (inactive) in [13]; -1.4 (inactive) in [14].
With `COc1ccc(CCNC(=O)[C@@]2(Sc3ccc(C)cc3)CC(=O)N(Cc3cc(C(F)(F)F)cc(C(F)(F)F)c3)[C@@H]2c2ccc(CO)cc2I)cc1`, the composite z-score in assay [1] was -0.361; in [2], -0.162; in assay [3], 0.368; in assay [4], 0.562; in assay [5], 0.801; in [6], -0.525. Besides, the composite z-score in the assay with Lefty1 was 0.012; in assay [8], -0.0603; in assay [10], -0.466; in assay [15] it was 0.762; in assay [16] it was 0.0184; in the assay with Torsin-1A (Homo sapiens) [17], 0.579. Moreover, the composite z-score with Torsin-1A (Homo sapiens) [18] is -0.145; in [19], 0.697. The z-score was 0.345 in [7]; 0.664 (inactive) in assay [9]; -0.73 (inactive) in [11]; -0.623 (inactive) in [12]; -0.554 (inactive) in assay [13]; 1.05 (inactive) in assay [14].
Take `CCOC(=O)[C@H]1C/C=C/C[C@H](C(=O)OCC)C(=O)O[C@H]2[C@@H](OC)O[C@H](CO)[C@@H](OC(=O)CCc3ccccc3)[C@@H]2OC1=O`: the composite z-score in [1] was 0.522; in assay [2], -0.267; in assay [3] it was -0.542; in assay [4], 0.0772; in [5] it was -0.502; in assay [6], -0.924. Further, the composite z-score is -0.172 in the assay on Lefty1; -0.185 in assay [8]; -0.581 in assay [10]; -0.345 in assay [15]; 0.788 in [16]; -0.407 in the assay with Torsin-1A (Homo sapiens) [17]. The composite z-score with Torsin-1A (Homo sapiens) [18] is -0.532; in assay [19], -0.0617. The z-score in assay [7] is 3.06; in [9], 0.418 (inactive); in assay [11], -1.31 (inactive); in assay [12], -1.28 (inactive); in assay [13] it was -0.475 (inactive); in assay [14], -0.0955 (inactive).
For the compound `CCOc1cc(C(O)C2C=CC3C(=O)N(C4CCCCC4)C(=O)C3N2Nc2ccc(OC)cc2)ccc1O` (stereo not given), the composite z-score in [1] is 0.675; in assay [2], 1.19; in assay [3], 0.903; in assay [4] it was 0.705; in [5], 0.846; in assay [6], -0.0785. Further, the composite z-score in the assay on Lefty1 came out at 0.225; in [8], 0.686; in [10], 0.0751; in [15], 1.43; in [16], 0.0808; with Torsin-1A (Homo sapiens) [17] it was 0.705. For the same compound, the composite z-score in the assay with Torsin-1A (Homo sapiens) [18] was 1.17; in [19] it was -0.207. The z-score is 0.786 in [7]; -0.0537 (inactive) in [9]; -1.26 (inactive) in [11]; -0.855 (inactive) in [12]; 0.276 (inactive) in assay [13]; -1.51 (inactive) in assay [14].
With `C=CCOC(=O)[C@@H]1[C@H]2C(=O)O[C@H](c3ccccc3)[C@H](c3ccccc3)N2[C@H](c2ccc(OCCOC(=O)[C@H]3C[C@H]4C(=O)N[C@@H](CCCCNC(C)=O)C(=O)N4[C@H]3c3cccc(OCCO)c3)cc2)[C@@]12C(=O)Nc1ccc(I)cc12`, the composite z-score in [1] was found to be 1.98; in assay [2] it was 1.19; in assay [3], 0.323; in assay [4], 0.777; in assay [5], 1.43; in [6] it was 1.45. Further, the composite z-score in the assay on Lefty1 was 1.28; in assay [8], -0.045; in [10], 0.218; in [15], 0.356; in [16], -0.0313; in the assay with Torsin-1A (Homo sapiens) [17], 1.01. Besides, the composite z-score with Torsin-1A (Homo sapiens) [18] turned out to be 0.495; in [19], 1.89. The z-score in assay [7] was -1.11; in assay [9], -0.662 (inactive); in assay [11], -0.495 (inactive); in [12] it was -0.929 (inactive); in assay [13], -0.256 (inactive); in [14], 0.215 (inactive).
Turning to `C=CCOC(=O)[C@H]1[C@@H]2C(=O)O[C@@H](c3ccccc3)[C@@H](c3ccccc3)N2[C@@H](c2ccc(OCCOC(=O)[C@H]3C[C@H]4C(=O)N[C@@H](Cc5ccccc5)C(=O)N4[C@H]3c3ccc(O)cc3)cc2)[C@]12C(=O)Nc1ccc(I)cc12`, the composite z-score in assay [1] was determined as 0.951; in [2], 1.14; in [3], 0.665; in assay [4], 0.565; in assay [5] it was 1.32; in [6], 1.29. In addition, the composite z-score in the assay with Lefty1 was 1.69; in assay [8] it was 0.958; in assay [10], 0.72; in assay [15] it was 0.133; in [16], -0.0567; with Torsin-1A (Homo sapiens) [17], 0.586. Moreover, the composite z-score with Torsin-1A (Homo sapiens) [18] is 0.691; in [19], 2.32. In addition, the z-score was -0.395 in assay [7]; -0.649 (inactive) in assay [9]; -0.918 (inactive) in [11]; -0.707 (inactive) in assay [12]; 1.09 (inactive) in assay [13]; 0.204 (inactive) in assay [14].

Values taken from PubChem BioAssay.
